Source: PubChem BioAssay AID1159580 (chemical genetic matrix, 2015)
The whole screen tested about 5,500 compounds, of which about 2,000 (36%) were called active. Roughly 18% stayed inconclusive and do not appear here. The list shows a part of the results. Values without a mark were called inactive. Rule as the data show it: active = normalized growth mostly below about 0.91 (no sharp cut-off); inconclusive = no clear call, values can overlap the other calls; inactive = mostly above about 0.92.

Experiment: chemical genetic growth profiling, strain panel (AID 1159580);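 also: tested at 20 µM; growth read once vehicle control cultures reached saturation at 30 °C; 1 = growth at the plate median or of vehicle wells; lower values mean less growth of the strain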
Conditions: growth OD

## CC(C)=CCc1c(O)cc2occ(-c3ccc4c(c3)OCO4)c(=O)c2c1O
S. cerevisiae deletion strains, locus YJR066W, strain TOR1, hits give low values
  normalized growth: 0.832
S. cerevisiae deletion strains, locus YJR075W, strain HOC1, hits give low values
  normalized growth: 0.994
S. cerevisiae deletion strains, locus YKL068W, hits give low values
  normalized growth: 1.01
S. cerevisiae deletion strains, locus YKL085W, strain MDH1 (second series), hits give low values
  normalized growth: 1
S. cerevisiae deletion strains, locus YKL085W, strain MDH1, hits give low values
  normalized growth: 1
S. cerevisiae deletion strains, locus YKL160W, strain elf1, hits give low values
  normalized growth: 0.934
S. cerevisiae deletion strains, locus YKL190W, strain CNB1, hits give low values
  normalized growth: 1.01
S. cerevisiae deletion strains, locus YKR001C, strain vps1, hits give low values
  normalized growth: 1.03
S. cerevisiae deletion strains, locus YKR026C, strain gcn3, hits give low values
  normalized growth: 0.992
S. cerevisiae deletion strains, locus YKR091W, strain srl3, hits give low values
  normalized growth: 1
S. cerevisiae deletion strains, locus YLL001W, strain dnm1, hits give low values
  normalized growth: 0.81 (active)
S. cerevisiae deletion strains, locus YLL026W, hits give low values
  normalized growth: 0.984
S. cerevisiae deletion strains, locus YLL041C, strain sdh2, hits give low values
  normalized growth: 0.991
S. cerevisiae deletion strains, locus YLR027C, strain aat2, hits give low values
  normalized growth: 0.918 (active)
S. cerevisiae deletion strains, locus YLR039C, strain RIC1, hits give low values
  normalized growth: 1.06
S. cerevisiae deletion strains, locus YLR058C, strain SHM2, hits give low values
  normalized growth: 1.02
S. cerevisiae deletion strains, locus YLR102C, strain apc9, hits give low values
  normalized growth: 1.03
S. cerevisiae deletion strains, locus YLR113W, strain HOG1, hits give low values
  normalized growth: 0.75 (active)
S. cerevisiae deletion strains, locus YLR221C, strain rsa3, hits give low values
  normalized growth: 0.865 (active)
S. cerevisiae deletion strains, locus YLR258W, strain gsy2, hits give low values
  normalized growth: 0.919
S. cerevisiae deletion strains, locus YLR262C, strain YPT6 (second series), hits give low values
  normalized growth: 0.911
S. cerevisiae deletion strains, locus YLR262C, strain YPT6, hits give low values
  normalized growth: 1.06
S. cerevisiae deletion strains, locus YLR268W, strain sec22, hits give low values
  normalized growth: 1
S. cerevisiae deletion strains, locus YLR320W, strain mms22, hits give low values
  normalized growth: 0.929
S. cerevisiae deletion strains, locus YLR330W, strain CHS5, hits give low values
  normalized growth: 1.01
S. cerevisiae deletion strains, locus YLR342W, strain FKS1 (second series), hits give low values
  normalized growth: 0.996
S. cerevisiae deletion strains, locus YLR342W, strain FKS1, hits give low values
  normalized growth: 0.952
S. cerevisiae deletion strains, locus YLR357W, strain rsc2, hits give low values
  normalized growth: 0.948
S. cerevisiae deletion strains, locus YLR370C, strain arc18, hits give low values
  normalized growth: 0.992
S. cerevisiae deletion strains, locus YLR371W, strain rom2, hits give low values
  normalized growth: 1.04
S. cerevisiae deletion strains, locus YLR384C, strain iki3, hits give low values
  normalized growth: 0.992
S. cerevisiae deletion strains, locus YLR418C, strain cdc73, hits give low values
  normalized growth: 1.01
S. cerevisiae deletion strains, locus YML016C, strain PPZ1, hits give low values
  normalized growth: 1.01
S. cerevisiae deletion strains, locus YML032C, strain rad52, hits give low values
  normalized growth: 1.02
S. cerevisiae deletion strains, locus YML120C, strain ndi1, hits give low values
  normalized growth: 0.895 (active)
S. cerevisiae deletion strains, locus YML124C, strain tub3, hits give low values
  normalized growth: 1.02
S. cerevisiae deletion strains, locus YMR058W, strain fet3, hits give low values
  normalized growth: 0.828 (active)
S. cerevisiae deletion strains, locus YMR078C, strain ctf18, hits give low values
  normalized growth: 1.03
S. cerevisiae deletion strains, locus YMR125W, strain sto1, hits give low values
  normalized growth: 0.957
S. cerevisiae deletion strains, locus YMR129W, hits give low values
  normalized growth: 0.982
S. cerevisiae deletion strains, locus YMR205C, strain PFK2, hits give low values
  normalized growth: 0.96
S. cerevisiae deletion strains, locus YMR223W, strain ubp8, hits give low values
  normalized growth: 1.02
S. cerevisiae deletion strains, locus YMR231W, strain pep5, hits give low values
  normalized growth: 0.993
S. cerevisiae deletion strains, locus YMR263W, strain SAP30, hits give low values
  normalized growth: 1
S. cerevisiae deletion strains, locus YMR307W, strain GAS1, hits give low values
  normalized growth: 1
S. cerevisiae deletion strains, locus YNL067W, strain RPL9B, hits give low values
  normalized growth: 1
S. cerevisiae deletion strains, locus YNL071W, strain lat1, hits give low values
  normalized growth: 0.949
S. cerevisiae deletion strains, locus YNL128W, strain TEP1, hits give low values
  normalized growth: 1.02
S. cerevisiae deletion strains, locus YNL153C, strain GIM3, hits give low values
  normalized growth: 1
S. cerevisiae deletion strains, locus YNL183C, strain NPR1, hits give low values
  normalized growth: 0.839
S. cerevisiae deletion strains, locus YNL209W, strain ssb2, hits give low values
  normalized growth: 0.937
S. cerevisiae deletion strains, locus YNL233W, strain BNI4, hits give low values
  normalized growth: 0.971
S. cerevisiae deletion strains, locus YNL248C, strain rpa49, hits give low values
  normalized growth: 0.962
S. cerevisiae deletion strains, locus YNL250W, strain rad50, hits give low values
  normalized growth: 1.04
S. cerevisiae deletion strains, locus YNL271C, strain bni1, hits give low values
  normalized growth: 1.03
S. cerevisiae deletion strains, locus YNL298W, strain CLA4, hits give low values
  normalized growth: 1.05
S. cerevisiae deletion strains, locus YNL307C, strain MCK1, hits give low values
  normalized growth: 1.02
S. cerevisiae deletion strains, locus YNL322C, strain KRE1 (second series), hits give low values
  normalized growth: 0.998
S. cerevisiae deletion strains, locus YNL322C, strain KRE1, hits give low values
  normalized growth: 1.01
S. cerevisiae deletion strains, locus YNR049C, strain mso1, hits give low values
  normalized growth: 0.982
S. cerevisiae deletion strains, locus YNR052C, strain pop2, hits give low values
  normalized growth: 1.03
S. cerevisiae deletion strains, locus YOL006C, strain TOP1, hits give low values
  normalized growth: 1.05
S. cerevisiae deletion strains, locus YOL012C, strain htz1
  normalized growth: 0.966
S. cerevisiae deletion strains, locus YOL147C, strain pex11, hits give low values
  normalized growth: 1.03
S. cerevisiae deletion strains, locus YOR001W, strain rrp6, hits give low values
  normalized growth: 0.857 (active)
S. cerevisiae deletion strains, locus YOR061W, strain CKA2, hits give low values
  normalized growth: 1.01
S. cerevisiae deletion strains, locus YOR069W, strain VPS5, hits give low values
  normalized growth: 1.01
S. cerevisiae deletion strains, locus YOR070C, strain gyp1, hits give low values
  normalized growth: 0.954
S. cerevisiae deletion strains, locus YOR080W, strain dia2, hits give low values
  normalized growth: 0.925
S. cerevisiae deletion strains, locus YOR083W, strain WHI5, hits give low values
  normalized growth: 0.925
S. cerevisiae deletion strains, locus YOR106W, strain vam3, hits give low values
  normalized growth: 0.899
S. cerevisiae deletion strains, locus YOR136W, strain idh2, hits give low values
  normalized growth: 1.03
S. cerevisiae deletion strains, locus YOR144C, strain elg1, hits give low values
  normalized growth: 1.02
S. cerevisiae deletion strains, locus YOR184W, strain ser1, hits give low values
  normalized growth: 1.05
S. cerevisiae deletion strains, locus YOR231W, strain MKK1, hits give low values
  normalized growth: 0.816 (active)
S. cerevisiae deletion strains, locus YOR265W, strain rbl2, hits give low values
  normalized growth: 0.968
S. cerevisiae deletion strains, locus YOR270C, strain vph1, hits give low values
  normalized growth: 0.729 (active)
S. cerevisiae deletion strains, locus YOR290C, strain snf2, hits give low values
  normalized growth: 0.916
S. cerevisiae deletion strains, locus YOR316C, strain cot1, hits give low values
  normalized growth: 1.02
S. cerevisiae deletion strains, locus YPL051W, strain arl3, hits give low values
  normalized growth: 0.877 (active)
S. cerevisiae deletion strains, locus YPL055C, strain LGE1, hits give low values
  normalized growth: 0.993
S. cerevisiae deletion strains, locus YPL078C, strain atp4, hits give low values
  normalized growth: 0.918
S. cerevisiae deletion strains, locus YPL106C, strain sse1, hits give low values
  normalized growth: 0.915
S. cerevisiae deletion strains, locus YPL240C, strain hsp82, hits give low values
  normalized growth: 0.974
S. cerevisiae deletion strains, locus YPL241C, strain CIN2, hits give low values
  normalized growth: 1.01
S. cerevisiae deletion strains, locus YPL256C, strain CLN2, hits give low values
  normalized growth: 0.808 (active)
S. cerevisiae deletion strains, locus YPR119W, strain clb2, hits give low values
  normalized growth: 1.02
S. cerevisiae deletion strains, locus YPR141C, strain kar3, hits give low values
  normalized growth: 1.03
S. cerevisiae deletion strains, locus YPR163C, strain tif3, hits give low values
  normalized growth: 1.02
S. cerevisiae deletion strains, locus YPR167C, strain met16, hits give low values
  normalized growth: 1.03
S. cerevisiae deletion strains, strain wtn01, hits give low values
  normalized growth: 1.02
S. cerevisiae strains, strain wild type, hits give low values
  normalized growth: 1
